The list is not random: actives were taken first. Their share in the collection is about 5%.
HCMV antiviral: inhibitors of human cytomegalovirus; 4.5% of 410,000 active; activity change, negative = inhibition, % at 57.5 µM; HFF cells, HCMV-luciferase reporter, 72 h; stronger effect = lower value; in the data active = activity change below about -60%; inconclusive = no clear call, values can overlap the other calls; inactive = above about -39%
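Compounds were evaluated in HFFs infected with an HCMV luciferase reporter virus (MOI 1 PFU/cell). Luciferase in lysates collected 72 h post infection served as the replication measure.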
LmPK inh: blocks Leishmania mexicana pyruvate kinase activity; 0.37% of 290,000 active; Potency, µM (titrated, usually from 57.5 µM), for the others: at the highest dose activity change, negative = inhibition, actives largely listed as inhibitors; purified LmPK, Kinase-Glo ATP luminescence, 1 h; Q27686; note: potency is the fitted concentration of half-maximal effect
Target sequence (Q27686 whole entry, looked up): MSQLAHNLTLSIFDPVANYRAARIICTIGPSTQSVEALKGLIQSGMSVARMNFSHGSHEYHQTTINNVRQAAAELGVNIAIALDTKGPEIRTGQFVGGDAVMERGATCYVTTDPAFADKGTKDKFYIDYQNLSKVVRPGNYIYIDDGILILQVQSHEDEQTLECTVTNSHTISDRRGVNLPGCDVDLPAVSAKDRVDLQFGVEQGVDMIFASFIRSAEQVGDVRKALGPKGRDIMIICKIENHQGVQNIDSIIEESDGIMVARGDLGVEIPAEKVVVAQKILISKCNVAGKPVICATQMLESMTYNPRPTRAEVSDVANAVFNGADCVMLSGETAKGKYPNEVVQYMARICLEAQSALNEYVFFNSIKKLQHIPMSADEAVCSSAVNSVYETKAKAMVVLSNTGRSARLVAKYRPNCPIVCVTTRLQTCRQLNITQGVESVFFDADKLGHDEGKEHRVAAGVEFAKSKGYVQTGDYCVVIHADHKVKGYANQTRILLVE
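In 50 mM imidazole pH 7.2 with 7 mM MgCl2, LmPK (0.1 nM) turned over PEP (0.5 mM) and ADP (0.1 mM) for 1 h at room temperature. Luciferase read-out of ATP.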
VACV mCherry inh: inhibitors of vaccinia virus infection (mCherry reporter signal); AID 720579; Potency, µM (series often up to 36.5 µM), for inactives: top-dose activity change, negative = inhibition, actives largely listed as inhibitors; 0.63% of 310,000 active; Vaccinia virus mCherry reporter infection, fluorescence; calls by dose curve; tested in A549 cells; note: potency is the fitted concentration of half-maximal effect; nearly all actives have a fitted effect of over 35% in size
Tb PYK inh: inhibitors of Trypanosoma brucei pyruvate kinase; Q57TT1; Potency, µM (titrated, usually from 76.8 µM), without a hit: top-dose activity, negative = inhibition, actives largely listed as inhibitors; TbPYK enzyme, Kinase-Glo Plus ATP luminescence, 45 min; 0.12% of 410,000 active; note: potency is the fitted concentration of half-maximal effect; nearly all actives have a fitted effect of over 50% in size
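Assay buffer: 50 mM TEA pH 7.2, 100 mM KCl, 10 mM MgCl2, 0.05% BSA, 0.01% Tween-20. Pyruvate kinase from T. brucei plus substrate met compound, then ADP (130 uM final). Luminescence was read post 45 min RT.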
Vaccinia Venus: vaccinia inhibition (Venus reporter); Vaccinia virus Venus reporter expression, fluorescence; Potency, µM (series often up to 36.5 µM), for inactives: top-dose activity change, negative = inhibition, usual class: inhibitors; 0.46% of 330,000 active; AID 720580; calls by dose curve; tested in A549 cells; note: potency is the fitted concentration of half-maximal effect; nearly all actives have a fitted effect of over 30% in size
Numbers without * were called inactive; i = inactive; u = inconclusive; x = not tested or not shown; + = active, no number; ! = not confirmed by another sample; [ ] = another dose, or the depositor's remark. Unless noted, calls come from the whole dose curve; as a rule, active = well fitted curve in the direction sought with a large enough effect; inconclusive = small, poorly fitted or top-dose-only effect, or another doubt; inactive = no such curve, though single readings can be large; an effect the other way counts as inactive or inconclusive. % is set by controls: 0 for no effect and ±100 for the full control effect.

SMILES	HCMV antiviral	LmPK inh	VACV mCherry inh	Tb PYK inh	Vaccinia Venus
COCCOC(=O)C1=C(N)Oc2c(oc(CO)cc2=O)C1c1c(F)cccc1Cl (stereo not given)	13.1	-1.1%	-9.6%	-4.1%	-3.6%
S=C(NCc1ccc(Cl)cc1)Nc1ccccc1	-66.5*	4.4%	i	-13.7%	-11.6%
Cc1cc(Nc2ccc(Br)cc2)n2nc(-c3ccccc3C)nc2n1	1.1	x	-28.8%	-5.9%	-25.3%
COc1ccc(N2CCN(c3ccc(N4C(=O)CC(C)C4=O)cc3[N+](=O)[O-])CC2)cc1 (stereo not given)	-89.9*	-2.6%	x	0.3%	x
Cc1nc2ccccc2n1C1CCN(CC(=O)Nc2ccccc2Br)CC1	u	7.6%	u	-6.9%	u
Cc1onc(-c2c(Cl)cccc2Cl)c1C(=O)ONC(=O)c1cc(C(F)(F)F)cc(C(F)(F)F)c1	-98.7*	6.7%	-9.6%	-4.3%	-11.2%
Cc1ccc(-c2c[n+](CC(=O)Nc3cc(=O)n(C)c(=O)n3C)c3n2CCC3)cc1	-68.2*	-3.4%	i	-5.7%	-7.4%
O=C1O[C@@H](c2ccccc2)C[C@@H](O)C(=O)CCCCc2ccccc21	8.4	x	-2.0%	1.5%	-1.5%
CCOc1ccc(CN2C(=O)c3ccccc3Sc3ccc(C(=O)NC)cc32)cc1	17.9	x	-1.3%	-5.9%	-7.0%
Nc1nc(=S)c2ncn([C@@H]3O[C@H](CO)[C@@H](O)[C@H]3O)c2[nH]1	-88.7*	x	u	-8.6%	u
O=c1c2cc(Br)ccc2[nH]c(=S)n1Cc1cccnc1	-18.5	2.1%	1.2%	0.2%	3.7%
Brc1ccc(C=C2C=c3ccccc3=C2)cc1	x	x	-14.4%	x	-7.5%
COC(=O)c1cccc(Nc2c(-c3ccc(SC)cc3)nc3nc[nH]n23)c1	79.6	x	-5.9%	1.4%	0.2%
O=C(Nc1ccccc1F)c1csc(COCCO)n1	26.3	x	i	0.6%	-2.0%
COc1ccc(-c2cccc(-c3cc(=O)oc4cc(OC)cc(OC)c34)c2)cc1	-73.2*	x	u	2.3%	u
Cc1sc(NC(=O)c2ccco2)c(C(c2cccnc2)N2CCC(C)CC2)c1C (stereo not given)	-92.8*	-0.5%	x	-2.5%	x
Cn1c(SCC(=O)NCc2ccc(F)cc2)ncc(C(=O)Nc2ccccc2)c1=O	10.0	x	-12.7%	1.4%	-10.5%
CCCCN(CC)C(=S)Nc1ccc2nc(N3CCN(C)CC3)cc(C)c2c1	-72.2*	9.0%	x	-3.5%	x
CCN(CC(=O)Nc1cccc(C(C)=O)c1)S(=O)(=O)c1ccccc1	-34.3	6.3%	-0.8%	-0.2%	-14.5%
CCCCOC(=O)Oc1ccc2c(=O)c(Oc3cccc(C)c3)coc2c1	u	5.9%	-12.3%	-4.1%	-3.8%
O=C(N/N=C/c1ccc([N+](=O)[O-])s1)c1ccncc1	x	0.6%	u	-9.5%	11.2µM*
COc1ccc(OCCNc2cc(N3CCOCC3)ccc2[N+](=O)[O-])cc1	-2.8	3.8%	11.2µM*	7.0%	u
O=C(NC(=S)Nc1ccccc1O)c1ccccc1Cl	86.2	-13.0%	-5.0%	1.6%	-5.5%
Cc1ccccc1-n1cc(CNC(=O)CN2Cc3ccccc3OC(C)C2)cn1 (stereo not given)	x	x	-5.0%	x	-0.6%
COc1cc(C(=O)Nc2ccc(C(=O)O)cc2)ccc1OC(C)=O	u	25.1µM*	x	-3.8%	x
SMILES	HCMV antiviral	LmPK inh	VACV mCherry inh	Tb PYK inh	Vaccinia Venus
O=C(Nc1ccc(O)cc1)c1ccc(NC(=O)C2CCCO2)cc1 (stereo not given)	-63.3*	-1.3%	x	-11.7%	x
C=CCOn1c(C)c(C(C)=O)c2c3nonc3ccc21	-80.6*	-0.6%	-8.8%	1.6%	2.8%
O=C(NC1CCCCC1)c1cccc2c1C(=O)c1ccc(N3CCC(Cc4ccccc4)CC3)cc1S2(=O)=O	-9.1	x	-2.6%	2.6%	-6.9%
CCOC(=O)CC1CCCCN1C(=O)c1cc(COc2cccc3cnccc23)on1 (stereo not given)	-87.0*	1.3%	x	-0.8%	x
COCC(=O)N1CCC2(CC1)CN(Cc1nccs1)C2	x	x	x	-9.1%	x
Cc1ccc(S(=O)(=O)c2c(Nc3cc(F)ccc3F)sc(C(=O)c3ccc(F)cc3)c2N)cc1	-64.9*	x	u	1.1%	u
N#Cc1c2ccc([N+](=O)[O-])cc2[n+]([O-])n1-c1ccccc1	+	x	x	x	x
O=[N+]([O-])c1ccc(Sc2nccn2Cc2ccccc2)cc1	-76.9*	1.3%	-24.2%	1.7%	-22.3%
COc1cccc(C(=O)Nc2ccc(S(=O)(=O)N(Cc3ccccc3)c3ccccc3)cc2)c1	-35.6	x	u	-7.2%	-22.9%

Screening results as filed in PubChem.
